The results in this text go back to PubChem BioAssay (Tox21).

Results filed as inconclusive are left out. Active and inactive are the calls of the source. Calls come from the whole dose curve; as a rule, active = well fitted inhibition curve with a large enough effect in the signal ratio in the repeat runs (not every such curve was filed as active); inconclusive = weak or mixed curves, or effect the other way; inactive = no such curve, though single readings can be large or run the other way; the % refers to the signal ratio.

Sequence of Vitamin D3 receptor (Homo sapiens) (P11473 whole entry, looked up): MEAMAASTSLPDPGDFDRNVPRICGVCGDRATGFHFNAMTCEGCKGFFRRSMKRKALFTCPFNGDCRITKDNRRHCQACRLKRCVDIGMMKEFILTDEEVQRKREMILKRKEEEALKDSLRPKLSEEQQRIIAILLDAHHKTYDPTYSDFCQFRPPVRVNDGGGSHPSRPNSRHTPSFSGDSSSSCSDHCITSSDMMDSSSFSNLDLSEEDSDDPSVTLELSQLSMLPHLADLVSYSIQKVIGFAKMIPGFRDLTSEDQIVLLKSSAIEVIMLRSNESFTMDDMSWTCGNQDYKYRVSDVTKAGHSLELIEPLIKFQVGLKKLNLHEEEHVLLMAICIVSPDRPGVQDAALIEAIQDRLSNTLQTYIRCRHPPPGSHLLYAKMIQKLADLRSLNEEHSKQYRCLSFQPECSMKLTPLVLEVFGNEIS

The assay addresses Vitamin D3 receptor (Homo sapiens) (UniProt P11473). Briefly: qHTS assay to identify small molecule antagonists of the vitamin D receptor (VDR) signaling pathway (AID 743223). Particulars: VDR-UAS-bla HEK293T, beta-lactamase FRET ratio, 16 h; series mostly up to 61 µM. The text has this:
U.S. Tox21 Program National Center for Advancing Translational Sciences [NCATS] NIH Chemical Genomics Center [NCGC] U.S. Environmental Protection Agency [EPA] National Institutes of Environmental Health Sciences [NIEHS] National Toxicology Program [NTP] U.S. Food and Drug Administration [FDA] Tox21 Assay Overview: The vitamin D receptor (VDR), a member of nuclear hormone receptor superfamily, plays a critical role in calcium homeostasis and bone metabolism. It is also involved in cell differentiation and growth, and thrombogenicity.
Tox21 Assay Protocol Summary: VDR-bla cells were dispensed at 2,000 cells/5 uL of assay medium per well into black wall/clear-bottom 1536-well plates using a Multidrop Combi (Thermo Fisher Scientific, Waltham, MA) dispenser. After the assay plates were incubated at a 37C and 5% CO2 for 4 h, 23 nL of compounds dissolved in DMSO, positive controls or DMSO only was transferred to the assay plate by a Pintool station (Kalypsys, San Diego, CA), followed by addition of 1 uL of 1alpha, 25-Dihydroxy Vitamin D3 (3 nM, final concentration in the wells) using a Bioraptr Flying Reagent Dispenser (FRD) workstation (Beckman Coulter, Indianapolis, IN). The plates were incubated at 37C and 5% CO2 for 16 h, and then 1 uL of LiveBLAzerTM B/G FRET substrate was added using a Bioraptr FRD. The plates were incubated at room temperature for 2 h and fluorescence intensity was measured by an Envision plate reader (PerkinElmer, Shelton, CT).
For `CC(=O)NNC(C)=O`, the result was inactive.
`CCCCCCCC(=O)OCCCCCC`: the result was inactive.
To `Cc1ccc(N(CC2=NCCN2)c2cccc(O)c2)cc1` belongs “inactive”; to `O=C(O)c1cccc(Oc2ccccc2)c1`, “inactive”; to `CC(=O)OCCC1CCCCC1`, “inactive”.
Under `CN(C)CC/C=C1\c2ccccc2Sc2ccc(Cl)cc21` stands “inactive”; under `CCCCCCC(O)CCCCCCCCCCC(=O)OC` (stereo not given), “inactive”; under `CC(C)(C)C1(CCc2ccc(Cl)cc2)CO1` (stereo not given), “inactive”.
Under `CC(C)(O)c1coc(S(=O)(=O)NC(=O)Nc2c3c(cc4c2CCC4)CCC3)c1` stands “inactive”; under `Nc1ccc(N=Nc2ccc(N)cc2)cc1`, “inactive”; under `COc1cc(NS(=O)(=O)c2ccc(N)cc2)nc(C)n1`, “inactive”.
Regarding `Cc1c(C2(c3cc(Br)c(O)c(Br)c3C)OS(=O)(=O)c3ccccc32)cc(Br)c(O)c1Br`, the outcome was inactive.
On to `CCC(=O)OCc1ccc(OC)cc1`, for which the outcome was inactive.
With `CC(O)Cn1cnc2c1c(=O)n(C)c(=O)n2C` (stereo not given), the outcome was inactive.
Under `COc1ccc(-c2cc(C(F)F)nn2-c2ccc(S(N)(=O)=O)cc2)cc1F` stands “inactive”; under `CC[C@H]1OC(=O)[C@H](C)[C@@H](O[C@H]2C[C@@](C)(OC)[C@@H](O)[C@H](C)O2)[C@H](C)[C@@H](O[C@@H]2O[C@H](C)C[C@H](N(C)C)[C@H]2O)[C@](C)(O)C[C@@H](C)/C(=N\OCOCCOC)[C@H](C)[C@@H](O)[C@]1(C)O`, “inactive”.
In the case of `CCN(Cc1cccc(S(=O)(=O)O)c1)c1ccc(C(=C2C=CC(=[N+](CC)Cc3cccc(S(=O)(=O)O)c3)C=C2)c2ccccc2S(=O)(=O)[O-])cc1`, the result was inactive.
With `CCOCCC(=O)OCC`, the outcome was inactive.
To `COc1ccc(N)c([N+](=O)[O-])c1` belongs “inactive”; to `COc1cc(NCc2ccc3nc(N)nc(N)c3c2C)cc(OC)c1OC`, “inactive”; to `CCCCCCCCCCCC(=O)OCC(O)CO` (stereo not given), “inactive”.
On to `CC(=O)N[C@@H](Cc1ccc(O)cc1)C(=O)O`, for which the result was inactive.
Take `O=C(O)c1cccc(C[C@@H]2COc3ccc(OCc4nc5cc(F)ccc5s4)cc3[C@@H]2O)c1`: the outcome was inactive.
Under `N[C@@H](Cc1cc(I)c(O)c(I)c1)C(=O)O` stands “inactive”; under `CCC(CO)(CO)[N+](=O)[O-]`, “inactive”.
Turning to `CC(C)(C)CCCCCCOC(=O)c1ccccc1C(=O)OCCCCCCC(C)(C)C`, the outcome was inactive.
Under `CCCCCCCC/C=C/C(=O)O` stands “inactive”.
For `COC(OC)OC`, the outcome was inactive.
Consider `COc1ccc(-c2cc(=S)ss2)cc1`, for which the outcome was inactive.
Under `CCCCCCCCCCCCCCCCCC(=O)OCC(CC)CCCC` (stereo not given) stands “inactive”.
For `CCCCCCOC(=O)CCCCC`, the outcome was inactive.
For the compound `COc1ccc(C2C(=O)c3ccccc3C2=O)cc1`, the result was inactive.
For the compound `CC(=O)OCC(=O)[C@@]1(OC(C)=O)[C@@H](C)C[C@H]2[C@@H]3C[C@H](F)C4=CC(=O)C=C[C@]4(C)[C@@]3(F)[C@@H](O)C[C@@]21C`, the outcome was inactive.
For `CC(=O)OCCC(C)CC(C)(C)C` (stereo not given), the result was inactive.
For the compound `C=CC(=O)O`, the outcome was inactive.
In the case of `CC(=O)C(=O)CC(C)C`, the result was inactive.
To `O=C(O)CCC(=O)c1ccc(-c2ccccc2)cc1` belongs “inactive”.
To `ClC1=C(Cl)C1(Cl)Cl` belongs “inactive”.
To `O=C(O)CCS` belongs “inactive”; to `CC1C(C)(C)C2=C(C(=O)CCC2)C1(C)C` (stereo not given), “inactive”.
